Experimental data reported in ChEMBL document CHEMBL4513216, “Probing the Open Global Health Chemical Diversity Library for Multistage-Active Starting Points for Next-Generation Antimalarials” (ACS Infect Dis, 2020).
The whole screen tested about 69,000 compounds, of which about 8,600 (12%) showed an effect of 50% or more. Only a selection was taken, and strong results are over-represented in it overall.

Tested on: Plasmodium berghei
Assay: Screen against P. berghei liver stage (PbLuc), transformed with Luciferase, at 10uM
Format: functional, HepG2
Conditions: tested at 10 uM

Compound	INHIBITION
Cc1cc(C(=O)N2CCN(C(=O)CCC3CCCCC3)CC2)n(C)n1	56.5%
CC(=O)N1CCCC1C(=O)NCCOc1c(C)cccc1C (stereo not drawn)	-57.4%
COC(=O)c1ccccc1C(=O)N(CCN(C)C)Cc1sccc1C	8.03%
CCCn1ncc(C(=O)NC(C)c2c(C)nn(CC)c2C)c1C (stereo not drawn)	9.05%
O=C(Nc1cccnc1)NC1(c2cccc(F)c2)CC1	-2.39%
COc1cccc(CC(=O)N2CCN(C)c3ncccc3C2)c1	-93%
CCc1cc(NCC(O)CN2CCCCC2)n2ncnc2n1 (stereo not drawn)	-0.79%
Cc1cccc(NC2CCN(C(=O)Nc3cccc4[nH]ccc34)CC2)n1	76.1%
CNC(=O)c1cc(S(=O)(=O)C(C)C)cs1	24.1%
Cc1nccn1-c1ccc(CNS(=O)(=O)N2CCCC(C)C2)cn1 (stereo not drawn)	37.7%
Cc1cc(C)n(Cc2cc(C(=O)N3CCCC3c3nccs3)n[nH]2)n1 (stereo not drawn)	10.7%
Cc1n[nH]c(C)c1CN(C)C(C(=O)O)c1ccc2c(c1)OCO2 (stereo not drawn)	11.2%
COc1ccc(NC(C)=O)cc1OCc1cccnc1	66.5%
c1coc(CN2CCCn3c(nnc3Cn3cccn3)C2)c1	4.68%
COCCC(=O)N1CCC2(CN(Cc3cccc(F)c3)C2)C1	4.27%
Cc1ccc(-c2cc(C3=NC(=CN4CCN(C)CC4)NO3)[nH]n2)s1	39.6%
O=C(NCCc1ccc(F)cc1)NCC(O)c1cccc(F)c1 (stereo not drawn)	18.2%
CCn1c(C2CCCN(Cc3ccc(F)cc3Cl)C2)nn(C)c1=O (stereo not drawn)	-36.4%
Nc1nnc(CCCn2nnc(-c3ccccc3F)n2)s1	44.7%
Cc1cccc(CN2CCCC3(Cc4ccccc4CNC3=O)C2)n1 (stereo not drawn)	9.32%
O=C(Nc1ncn(Cc2cccc(Br)c2)n1)C1CCC1	37.2%
Cc1cnn(CC(C)NCc2csc(-c3cnn(C)c3)n2)c1 (stereo not drawn)	47.1%

Compound	INHIBITION
Cc1cc(NC(=O)CN(CC2CCOC2)C2CC2)no1 (stereo not drawn)	21.5%
Cc1nccc(N[C@H]2CN(C(=O)C3(C#N)CCOCC3)C[C@@H]2C(C)C)n1	-5.1%
Cc1ccc(CNC2CCCc3c2cnn3Cc2ccccc2)s1 (stereo not drawn)	60.9%
CCc1cnc(C)nc1NCc1cnc2c(c1)CCC2	46.4%
CCc1nccn1CC(=O)N1C[C@@H]2CC[C@H]1CN(c1ncccn1)C2	-22.4%
O=C(O)c1nnn(-c2ccccc2F)c1-c1ccncc1	50.7%
CCn1nc2c(cc1=O)CN(Cc1nc(-c3ccco3)no1)CC2	35.9%
Cn1ccc(C(=O)NC2CCC23CCN(C(=O)N2CCCC2)CC3)c1 (stereo not drawn)	20.5%
Cc1nc(CN2CCOCC3(CCN(c4cnccn4)CC3)C2)cs1	-11.6%
COC(=O)c1ccc(N2CCN(C(=O)c3ccncc3)C(C)C2)cc1 (stereo not drawn)	27.1%
Cn1cnc(S(=O)(=O)N2CCN(Cc3ccco3)CC2)c1Cl	32.7%
CN(C)c1nccc(N(C)Cc2ncnn2C)n1	32%
CC1CCCCN1c1nc2c(c(=O)[nH]1)CCN(Cc1ccccn1)C2 (stereo not drawn)	36.7%
Cc1cnc(N2CCC3(CC2)CN(c2ccsc2)C(=O)CO3)nc1	53.9%
Cc1nocc1C(=O)N1CCCC2(CCN(c3ccsc3)C2=O)C1 (stereo not drawn)	-107%
CCc1ncncc1C(=O)N1CCCN(Cc2ccc(C)cc2)CC1	56.6%
CC(C)n1cc(CN2CCCN(C(=O)c3cc(Cl)c[nH]3)CC2)cn1	54.9%
Cc1cccc(CNc2ccc(C(=O)N3CCC(CO)CC3)cc2)c1	38.3%
O=C(NCc1cc(=O)n2c(n1)CN(CC1CCOC1)CCC2)C1CC1 (stereo not drawn)	26.8%
CN1CCC/C1=N\S(=O)(=O)c1ccc(NC(=O)c2ccco2)cc1	-67.3%
CN(CC1CCN(CCO)CC1)CC(O)c1ccc(F)c(F)c1 (stereo not drawn)	49.9%
CN1CCN(C(=O)CCc2ccccc2)Cc2cccnc21	-54.5%

Compound	INHIBITION
CC(C)c1nc(CN2CCN(C(=O)OC(C)(C)C)C(C)C2)no1 (stereo not drawn)	-9.35%
COc1ccc(OC)c(C(O)CN2CCN(c3cccc(C)c3)CC2)c1 (stereo not drawn)	34.5%
CC(C)C1CN(C(=O)c2cc(=O)[nH]c(=O)[nH]2)CCC(=O)N1CC1CC1 (stereo not drawn)	9.35%
CN(CC(=O)N1CCCCC1Cn1cccn1)Cc1ccccc1 (stereo not drawn)	23.5%
Cc1ccc(NC(=O)NCC2(O)CCCC2)cc1C	-108%
Cc1cnccc1N1CCN(C(=O)CCCN2CCCCC2)CC1	21.7%
Cc1ccc(CN2C[C@@H]3[C@@H](C(=O)NCC4CC4)CCS(=O)(=O)[C@@H]3C2)cc1	-21.1%
CC(C)OCc1ncn2c1CN(CC1CC1)CCC2	66%
O=C(N1CCCCC1)N1CCN(CC(O)c2ccccc2)CC1 (stereo not drawn)	56.4%
Cc1cnn(CCNCc2csc(-c3ccc(C)o3)n2)c1	15.3%
CC1CCCCN1S(=O)(=O)NCCNC(=O)c1ncccc1O (stereo not drawn)	-27.3%
CCc1cnc(N2CC[C@H]3[C@@H]2CCC(=O)N3CC2CCOCC2)nc1	51.2%
COCCC1(CNC(=O)Nc2ccnc(C)c2)CCCC1	57.4%
COCc1ncn2c1CN(C(=O)c1ccco1)CC2	4.57%
CN(C)Cc1cc(C2CCN(C(=O)C3CCCNC3)CC2)nn1C (stereo not drawn)	27.2%
O=C(c1cnccn1)N1CCCC2(COCCN(CC3CC3)C2)C1 (stereo not drawn)	37%
Cc1cnn(CCCNC(=O)NCCC(=O)Nc2ccccc2)c1	22.6%
NCCC1CN(c2nc(-c3ccccc3)nc3c2CCNC3)CCO1 (stereo not drawn)	38.2%
Cc1cccc(NCc2ncc(C(C)(C)C)o2)c1	72.2%
CN(Cc1nc2ccccc2c(=O)[nH]1)C[C@@H]1CCCN2CCCC[C@H]12	42.6%
COc1ccccc1C(=O)N1C[C@@H]2CCCCN(CC(N)=O)[C@@H]2C1	9.05%
CCOC[C@H]1CC[C@H]2[C@H](CCN2S(=O)(=O)Cc2ccccc2)O1	12.1%

Compound	INHIBITION
CCC1=N[C@@]2(CC[C@@H]3CN(Cc4ccc(Cl)cc4)C[C@@H]32)C(=O)N1	35.3%
Cc1nn(C)c2c(NCc3ccccc3F)nc(C3CC3)nc12	75.1%
O=C1NCCCCC1SCc1coc(-c2cccc(F)c2)n1 (stereo not drawn)	-16.1%
O=c1cnc2ccccc2n1CCCn1ccnc1	34%
CC(NC(=O)NCC1(O)CCC1)c1ccc(OCC2CC2)c(F)c1 (stereo not drawn)	13.4%
CN(Cc1n[nH]c2c1CCCC2)C(=O)c1cccc(CCC(C)(C)O)c1	48.5%
O=C(c1ccccc1N1CCOCC1)N1CCCC(n2ccnc2)C1 (stereo not drawn)	22.1%
Cc1n[nH]c(C)c1CCNC(=O)C1CCCN(Cc2ccco2)C1 (stereo not drawn)	-4.96%
CC(C)N(C)S(=O)(=O)N(C)Cc1ccc2c(c1)OCCO2	-10.1%
CNc1cc(N2CCC(O)(CNC(=O)c3ccc(C)nc3)C2)ncn1 (stereo not drawn)	12.3%
COc1c(CNCCNC(=O)c2cccc(C)c2)c(C)nn1C	33.8%
O=C(c1ccnnc1)N1C[C@@H]2OCCN(CCN3CCCC3)[C@@H]2C1	11.9%
COc1cccc(CNC(=O)CCNS(=O)(=O)c2ccc(C)cc2)c1	-31.3%
CC(C)NC(=O)c1ccc2nnc(C3CCN(C(=O)NC(C)C)C3)n2c1 (stereo not drawn)	8.85%
COc1c(CNC2CCOc3ccccc32)c(C(C)C)nn1C (stereo not drawn)	47.1%
Cc1nccc(C2CN(S(=O)(=O)N(C)C)C2)n1	-3.02%
CSc1ccc2cc(CN(C)CCc3cn[nH]c3)c(=O)[nH]c2c1	20.8%
Cc1ccc2cnn(CCC(=O)Nc3nc(C)c(C)s3)c2c1	30.8%
Cc1nc(C)c(S(=O)(=O)NC(=O)c2sccc2C)s1	51.5%
COCCN(C)C[C@@H]1CN(C(=O)c2cccc(Cl)c2)C[C@@H]1CO	10.7%
NCc1ccc(OC(F)F)cc1OC(F)F	74%
Cc1nn(C)c(C)c1C1CCCN1CC(=O)NCc1ccccn1 (stereo not drawn)	26.5%

Compound	INHIBITION
CC1(CO)COC(Cc2ccc(Cl)cc2)=N1 (stereo not drawn)	0.29%
Cc1nc(O)cc(C2CCN(Cc3cccc(F)c3F)C2)n1 (stereo not drawn)	25%
Cc1cccc(CN2C(=O)CO[C@@H]3CN(CCO)C[C@H]32)c1	-9.76%
CS(=O)(=O)CCCN(CCCO)C1CCc2ccccc21 (stereo not drawn)	21.7%
COC(=O)COn1c(OC)nc2ccccc2c1=O	52.5%
COc1ccnc(N2CCN(C(=O)c3csc(C)n3)CC2)n1	-12.6%
COCc1noc(-c2ccc(N(C)Cc3c(C)n[nH]c3C)nc2)n1	56.9%
Oc1cccc(CNC2CCN(CCc3ccncc3)CC2)c1	4.48%
CN(CCc1ccccc1)Cc1cc(C(=O)N2CCSCC2)no1	40.5%
CN1CC(=O)N(c2ccsc2)CC12CCN(S(C)(=O)=O)C2 (stereo not drawn)	-12.2%
CCCS(=O)(=O)NC1CCN(c2cccc(F)c2C#N)CC1	25.4%
CN1C(=O)[C@@H]2CC[C@H]1CN(C(=O)Nc1cccc3ccccc13)C2	-42.1%
CC(C)c1cc(=O)[nH]c(-c2ccccc2CN2CCC(C)(C)C2)n1	29.4%
COCCN1CC(C(=O)NCc2cccnc2-n2cccn2)CC1=O (stereo not drawn)	-29.8%
O=C(c1ccoc1)N(Cc1ccccn1)C1CC1	-0.87%
CN(Cc1cc(C[C@@H]2C[C@H](N)C2(C)C)no1)c1ccccc1	54.3%
CCC[C@H]1CN(CCS(C)(=O)=O)C[C@@H]1NC(=O)c1ccccc1F	-30.2%
CC(C)(C)c1n[nH]c(C2CN(C(=O)CCc3cccs3)CCO2)n1 (stereo not drawn)	-32.5%
COCCOCCC(=O)N1CCC(c2ccccc2C)C1 (stereo not drawn)	55.2%
CCC(CCN)n1ccc(C(F)(F)F)n1 (stereo not drawn)	35.2%
